Data on 14 compounds can be found in PubChem BioAssay (NCATS).

Values without a mark were called inactive. Records with an inconclusive call do not appear. The source made the active and inactive calls. Unless noted, calls follow the shape of the dose curve; as a rule, active = well fitted curve in either direction with a large enough effect (not every such curve was filed as active); inconclusive = small, poorly fitted or top-dose-only effect, or another doubt; inactive = flat fitted curve, though single readings scatter. A value given as a limit tells only on which side of the number the result lay.

The target of assay [1] is Lysosomal acid glucosylceramidase (Homo sapiens) (UniProt P04062). In words: Glucocerebrosidase-p2 (AID 348; in the data active = potency below about 10 µM; also: potency is read from the fitted curve at half-maximal effect). The note with it: purified GBA, blue fluorogenic substrate, 40 min. In short, it runs like this: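 Normal human glucocerebrosidase (0.2 nM) with blue fluorogenic substrate (80 uM final) in citrate/phosphate pH 5.9 with 10mM sodium taurocholate, 0.01% tween-20; 40 min RT, NaOH/glycine stop; fluorescence Ex 365/Em 440; AC50 from a titration from 0.6 nM upwards.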
Lysosomal acid glucosylceramidase (Homo sapiens), sequence (P04062 whole entry, looked up): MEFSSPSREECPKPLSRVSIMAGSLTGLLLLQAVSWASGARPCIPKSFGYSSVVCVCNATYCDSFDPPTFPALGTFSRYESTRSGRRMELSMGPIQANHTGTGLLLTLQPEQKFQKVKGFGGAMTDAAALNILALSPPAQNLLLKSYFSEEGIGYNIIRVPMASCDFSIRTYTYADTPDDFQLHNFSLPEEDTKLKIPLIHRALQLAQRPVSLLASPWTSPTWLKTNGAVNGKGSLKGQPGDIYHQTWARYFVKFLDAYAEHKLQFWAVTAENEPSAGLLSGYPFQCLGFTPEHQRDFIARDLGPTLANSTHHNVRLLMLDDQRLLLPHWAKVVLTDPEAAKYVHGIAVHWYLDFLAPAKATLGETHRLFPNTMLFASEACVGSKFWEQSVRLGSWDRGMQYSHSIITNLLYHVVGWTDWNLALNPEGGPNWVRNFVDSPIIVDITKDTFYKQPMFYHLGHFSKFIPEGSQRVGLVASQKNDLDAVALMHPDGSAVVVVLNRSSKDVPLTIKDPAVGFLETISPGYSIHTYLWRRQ

Assay [2] is described as follows: AP1 Signaling Pathway (AID 357). Also: % is scaled to controls: 0 for no effect and ±100 for the full control effect. The note with it: ME-180 AP-1-bla reporter, EGF-induced, beta-lactamase ratio, 5 h; at 7.69 µM (top of the series) unless noted. The method in brief:
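AP-1-bla ME-180 cells with beta-lactamase reporter under AP-1 response element, stimulated with EC50 EGF; compounds titrated, 5 hours at 37 degrees Celsius. CCF4 read at 460/530 nm ratio; positive and negative modulators judged by AC50.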

The nature of assay [3]: Stat Signaling Pathway (AID 446).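 Also: ME-180 cervical cancer cells given 40 pM IL-6 alongside compound; SIE-controlled beta-lactamase reporter measured as 460/530 nm FRET emission ratio; % is scaled to controls: 0 for no effect and ±100 for the full control effect.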 The settings on record: ME-180 (cervical carcinoma) SIE beta-lactamase reporter, IL-6 stimulated, 5 h; at 7.69 µM (top of the series) unless noted. The method in brief:
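Overnight-plated ME-180 cells bearing a STAT Inducible Element beta-lactamase reporter; 5 h co-exposure to compound and 40 pM IL-6; values normalized to 300 pM IL-6 and 125 nM JAK inhibitor controls.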

In assay [4] the target is Glucocorticoid receptor (Homo sapiens) (UniProt P04150). Nature of the assay: GR-GFP Redistribution (AID 450;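 active = compounds whose dose series gives a full or clear partial fitted curve of increased nuclear translocation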; also: potency is read from the fitted curve at half-maximal effect). The settings on record: U2OS GR-GFP nuclear translocation, laser cytometry, 2 h.
Glucocorticoid receptor (Homo sapiens), sequence (P04150 whole entry, looked up): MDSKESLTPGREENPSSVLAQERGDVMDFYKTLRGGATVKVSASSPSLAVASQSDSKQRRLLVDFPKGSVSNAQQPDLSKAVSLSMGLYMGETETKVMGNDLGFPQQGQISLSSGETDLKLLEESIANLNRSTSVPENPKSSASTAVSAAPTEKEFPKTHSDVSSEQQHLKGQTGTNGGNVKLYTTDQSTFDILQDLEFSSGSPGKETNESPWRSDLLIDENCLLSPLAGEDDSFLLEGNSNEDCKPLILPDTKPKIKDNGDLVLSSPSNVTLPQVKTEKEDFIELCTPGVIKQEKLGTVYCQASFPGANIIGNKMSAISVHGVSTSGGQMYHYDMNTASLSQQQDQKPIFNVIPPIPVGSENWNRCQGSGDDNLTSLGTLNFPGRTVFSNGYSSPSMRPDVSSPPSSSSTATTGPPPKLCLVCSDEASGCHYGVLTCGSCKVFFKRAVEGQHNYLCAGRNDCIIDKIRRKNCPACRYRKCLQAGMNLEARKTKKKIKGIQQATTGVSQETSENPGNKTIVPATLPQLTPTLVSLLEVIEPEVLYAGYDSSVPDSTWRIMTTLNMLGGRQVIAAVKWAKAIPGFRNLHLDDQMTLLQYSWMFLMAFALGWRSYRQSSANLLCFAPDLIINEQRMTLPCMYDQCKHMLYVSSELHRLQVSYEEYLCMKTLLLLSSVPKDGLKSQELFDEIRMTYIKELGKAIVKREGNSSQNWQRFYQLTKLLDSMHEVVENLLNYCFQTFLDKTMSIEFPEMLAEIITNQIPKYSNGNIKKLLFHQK
Assay [5] has the same target. In words: GR-EFC Redistribution (AID 451; calls by dose curve; also: potency is read from the fitted curve at half-maximal effect). The settings on record: CHO-K1 GR-EFC translocation, beta-gal luminescence, 2 h. The method in brief:
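CHO-K1 cells stably expressing nuclear-localized β-gal enzyme acceptor and GR fused C-terminally to the enzyme donor fragment; ligand-driven nuclear translocation restores β-gal by complementation. Compounds titrated up to 46 uM final, 2 h at 37 °C; luminescence read.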

Assay [6] addresses Mitogen-activated protein kinase 10 (Mus musculus) (UniProt Q61831). Nature of the assay: JNK3 AlphaScreen Assay (AID 530).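 Also: kinase came from lysate of stimulated human HepG2 cells; % is scaled to controls: 0 for no effect and ±100 for the full control effect.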 The settings on record: JNK3 lysate, c-Jun phosphorylation; series mostly up to 11.4 µM. The method in brief: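 Biotinylated GST-cJun(1-79) served as substrate for JNK3 in HepG2 lysates stimulated with IL-1beta and TNF-alpha. ATP was 10 uM final, pH 7.6. Ser73 phosphorylation was quantified by AlphaScreen (680 nm excitation).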
(In general: Alpha assays give light when donor and acceptor beads are brought close together.)

Assay [7] has as its target 3',5'-cyclic-AMP phosphodiesterase 4B (Homo sapiens) (UniProt Q07343). In words: qHTS Assay for Inhibitors of PDE-IV (AID 607; active = well fitted activation curve with a large enough effect in the main read-out, with a control signal flat, not every such curve was filed as active; also: % of control where 0% means no effect). The settings on record: HEK293 ACTOne CNG channel cells, membrane potential fluorescence; series mostly up to 22.9 µM. The method in brief:
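Live HEK293 cells with a modified cyclic nucleotide-gated (CNG) channel report intracellular cAMP via membrane-potential dye fluorescence (ex 535/em 590 nm). Endogenous PDE-IV was targeted. Compounds were tested at up to 22.9 uM final; RO 20-1724 100 uM served as control.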
For orientation: In qHTS, concentration-response curves come from the screen itself.

The nature of assay [8]: NFAT Signaling Pathway (AID 444).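 Also: carbachol stimulus at about its EC50 of 1 µM final; % is scaled to controls: 0 for no effect and ±100 for the full control effect.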 The settings on record: Jurkat NFAT-bla M1, carbachol, beta-lactamase ratio, 5 h; at 7.69 µM (top of the series) unless noted. In short, it runs like this: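 Jurkat cells carrying an NFAT-driven β-lactamase reporter and co-transfected muscarinic M1 receptor were treated with compound plus carbachol (1 uM final, an EC50 level) for 5 h at 37 °C. CCF4 loading followed for 1 h at RT; 460/530 nm ratio gave %activity.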

Assay [9] can be described thus: Confirmation and Secondary Assay for Modulators of Hemoglobin Beta Chain Splicing at IVS2 654 locus (AID 910; active = well fitted curve in the direction sought with a large enough effect; an effect the other way counts as inactive or inconclusive;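 also: per-well total GFP intensity by laser scanning cytometry after 2-day treatment; % of control where 0% means no effect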). The note with it: HeLa EGFP-654 splicing reporter, GFP fluorescence, 48 h; series mostly up to 38.3 µM. In short, it runs like this: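 HeLa cells stably carrying EGFP interrupted by mutant beta-globin IVS2-654 intron (CMV-driven) were treated with compound for 2 days at 37C; corrected splicing was scored as total peak GFP intensity per well (488 nm excitation, 500-520 nm emission).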

Assay [10] is described as follows: Confirmation and Secondary Assay for Modulators of Hemoglobin Beta Chain Splicing at IVS2 705 locus (AID 930; active = well fitted curve in the direction sought with a large enough effect; an effect the other way counts as inactive or inconclusive;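 also: HeLa cells stably expressing the EGFP-705 splicing reporter; GFP fluorescence per well restored by corrected splicing of the IVS2-705 intron in EGFP; % of control where 0% means no effect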). The note with it: HeLa EGFP-705 splicing reporter, GFP fluorescence, 48 h; series mostly up to 38.3 µM. The method in brief: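 HeLa IVS2-705 EGFP reporter cells, 500/well, compound 2 d at 37C; correct splicing yields fluorescent EGFP. Control: 500 nM antisense PNA. Read-out: total peak GFP intensity.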

Assay [11] concerns the target Ubiquitin carboxyl-terminal hydrolase 1 (Homo sapiens) (UniProt O94782). Nature of the assay: Inhibitors of USP1/UAF1: Pilot qHTS (AID 504865; active = well fitted curve in the direction sought with a large enough effect; an effect the other way counts as inactive or inconclusive; also: potency is read from the fitted curve at half-maximal effect; nearly all actives have a fitted effect of over 35% in size). The note with it: purified USP1/UAF1, Ub-rhodamine cleavage fluorescence; series mostly up to 114 µM. In short, it runs like this:
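Enzyme-free wells gave the negative control, while test wells held 1nM USP1/UAF1 preincubated with compound for 15 min at room temperature. Ub-Rho at 150nM final started the reaction, and fluorescence at 480/540 nm was recorded kinetically.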

For assay [12], the target named is Cytochrome P450 2C19 (Homo sapiens) (UniProt P33261). In words: qHTS Assay for Inhibitors and Substrates of Cytochrome P450 2C19 (AID 899; active = well fitted curve in the direction sought with a large enough effect; an effect the other way counts as inactive or inconclusive; also: potency is read from the fitted curve at half-maximal effect; nearly all actives have a fitted effect of over 60% in size). The note with it: recombinant CYP2C19, luciferin-H EGE luminescence; series mostly up to 11.4 µM. In short, it runs like this: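 NADPH-dependent conversion of Luciferin-H EGE (10uM, at KM) by 5nM enzyme in 50mM KPO4, 60 min at 37C following 10 min compound preincubation. Stopped with luciferin detection buffer; luminescence read after 20 min.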
Cytochrome P450 2C19 (Homo sapiens), sequence (P33261 whole entry, looked up): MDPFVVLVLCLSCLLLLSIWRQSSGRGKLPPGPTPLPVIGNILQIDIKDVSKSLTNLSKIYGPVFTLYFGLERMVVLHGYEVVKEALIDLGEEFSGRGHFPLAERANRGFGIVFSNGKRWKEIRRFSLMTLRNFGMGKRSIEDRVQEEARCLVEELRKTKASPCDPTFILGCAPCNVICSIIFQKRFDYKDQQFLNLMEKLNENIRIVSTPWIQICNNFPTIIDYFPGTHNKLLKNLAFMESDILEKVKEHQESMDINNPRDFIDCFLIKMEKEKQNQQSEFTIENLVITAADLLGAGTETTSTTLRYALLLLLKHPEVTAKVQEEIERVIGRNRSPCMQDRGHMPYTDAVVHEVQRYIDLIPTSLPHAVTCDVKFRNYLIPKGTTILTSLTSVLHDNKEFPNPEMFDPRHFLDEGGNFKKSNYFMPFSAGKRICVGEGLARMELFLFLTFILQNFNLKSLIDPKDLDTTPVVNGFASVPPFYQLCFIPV

For assay [13], the target named is Cytochrome P450 3A4 (Homo sapiens) (UniProt P08684). In words: qHTS Assay for Activators of Cytochrome P450 3A4 (AID 885; active = well fitted curve in the direction sought with a large enough effect; an effect the other way counts as inactive or inconclusive; also: nearly all actives have a fitted effect of over 65% in size). The note with it: recombinant CYP3A4, Luciferin-PPXE luminescence, 60 min; series mostly up to 11.4 µM. In short, it runs like this:
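Using 20nM recombinant human CYP3A4 in potassium phosphate (200mM), substrate Luciferin-PPXE at 25uM, luminescent luciferin detection followed a 60-min RT NADPH reaction; data scaled to 57 uM ketoconazole.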

3',5'-cyclic-AMP phosphodiesterase 4B (Homo sapiens), sequence (Q07343 whole entry, looked up): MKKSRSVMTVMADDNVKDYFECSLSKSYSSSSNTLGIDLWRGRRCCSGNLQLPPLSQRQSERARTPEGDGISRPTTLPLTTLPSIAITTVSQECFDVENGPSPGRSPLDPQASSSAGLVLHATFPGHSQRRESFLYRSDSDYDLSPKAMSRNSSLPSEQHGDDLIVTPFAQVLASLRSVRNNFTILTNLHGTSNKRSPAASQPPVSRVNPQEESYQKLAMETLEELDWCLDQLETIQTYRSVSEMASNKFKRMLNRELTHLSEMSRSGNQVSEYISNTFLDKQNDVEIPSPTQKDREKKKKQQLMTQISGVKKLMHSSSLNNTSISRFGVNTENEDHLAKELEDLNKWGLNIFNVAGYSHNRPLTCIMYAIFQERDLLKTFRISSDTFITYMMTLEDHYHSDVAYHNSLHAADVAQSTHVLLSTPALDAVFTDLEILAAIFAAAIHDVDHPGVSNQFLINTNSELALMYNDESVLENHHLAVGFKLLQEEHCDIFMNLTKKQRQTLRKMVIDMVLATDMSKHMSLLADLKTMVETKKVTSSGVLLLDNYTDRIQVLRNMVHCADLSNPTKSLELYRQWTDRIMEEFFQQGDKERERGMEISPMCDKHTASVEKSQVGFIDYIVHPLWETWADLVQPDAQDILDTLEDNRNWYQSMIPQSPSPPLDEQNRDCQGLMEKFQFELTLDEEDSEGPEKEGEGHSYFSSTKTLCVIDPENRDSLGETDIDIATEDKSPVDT
Ubiquitin carboxyl-terminal hydrolase 1 (Homo sapiens), sequence (O94782 whole entry, looked up): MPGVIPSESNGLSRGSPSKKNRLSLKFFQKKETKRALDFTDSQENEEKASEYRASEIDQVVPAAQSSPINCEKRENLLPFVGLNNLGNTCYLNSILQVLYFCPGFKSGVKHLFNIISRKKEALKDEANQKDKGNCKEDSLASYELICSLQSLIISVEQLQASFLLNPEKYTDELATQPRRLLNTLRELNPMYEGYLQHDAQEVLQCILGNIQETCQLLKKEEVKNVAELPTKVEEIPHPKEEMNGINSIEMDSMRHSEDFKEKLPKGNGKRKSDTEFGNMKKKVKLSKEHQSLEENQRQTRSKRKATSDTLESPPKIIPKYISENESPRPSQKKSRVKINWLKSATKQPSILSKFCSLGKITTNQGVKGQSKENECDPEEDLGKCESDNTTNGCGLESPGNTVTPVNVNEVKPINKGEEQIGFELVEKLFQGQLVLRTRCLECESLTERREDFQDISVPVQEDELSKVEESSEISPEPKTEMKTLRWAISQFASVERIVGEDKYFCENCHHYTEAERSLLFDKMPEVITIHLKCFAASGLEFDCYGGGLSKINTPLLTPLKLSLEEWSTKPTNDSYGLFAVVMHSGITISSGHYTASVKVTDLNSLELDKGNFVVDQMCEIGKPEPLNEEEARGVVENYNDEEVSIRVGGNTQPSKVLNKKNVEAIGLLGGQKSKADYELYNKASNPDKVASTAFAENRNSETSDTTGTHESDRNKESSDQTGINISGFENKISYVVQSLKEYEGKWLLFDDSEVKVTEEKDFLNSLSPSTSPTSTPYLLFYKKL
Cytochrome P450 3A4 (Homo sapiens), sequence (P08684 whole entry, looked up): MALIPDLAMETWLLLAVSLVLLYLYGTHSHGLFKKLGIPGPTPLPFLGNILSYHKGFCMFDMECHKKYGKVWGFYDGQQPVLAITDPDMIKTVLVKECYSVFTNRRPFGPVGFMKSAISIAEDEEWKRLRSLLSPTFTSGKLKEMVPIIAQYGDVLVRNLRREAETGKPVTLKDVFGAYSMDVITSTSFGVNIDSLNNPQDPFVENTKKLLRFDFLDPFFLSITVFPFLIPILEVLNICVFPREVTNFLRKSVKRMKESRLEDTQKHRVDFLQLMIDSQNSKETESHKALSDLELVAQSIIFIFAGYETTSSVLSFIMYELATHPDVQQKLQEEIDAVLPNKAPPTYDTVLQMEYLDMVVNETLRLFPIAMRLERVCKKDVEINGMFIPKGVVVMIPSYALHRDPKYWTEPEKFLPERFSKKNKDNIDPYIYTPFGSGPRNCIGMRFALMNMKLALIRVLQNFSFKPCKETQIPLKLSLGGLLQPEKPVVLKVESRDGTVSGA

As for `Cn1cnc([N+](=O)[O-])c1Sc1nnc(-c2cccnc2)n1C`, the Potency was greater than 11.4 µM in [1], greater than 46 µM in assay [4] and greater than 9.22 µM in [5]. The activity change, negative = inhibition in assay [2] was 19.7%. The activity, negative = inhibition in assay [3] was 4.54%. The Potency entry in assay [6] and in assay [7] was “inactive” in each case.

Turning to `c1ccc2c[n+](CCCC[n+]3ccc4ccccc4c3)ccc2c1`, the Potency in assay [1] is greater than 11.4 µM; in assay [4], greater than 46 µM; in assay [5] it was greater than 9.22 µM. Also, in assay [2], the activity change, negative = inhibition was 9.12%. Also, in assay [3], the activity, negative = inhibition is -5.69%. Further, the Potency entry in [6] and in assay [7] was “inactive” throughout.

`O=C(O)[C@H]1CCCC[C@@H]1c1c2ccc(=O)c(O)c-2oc2c(O)c(O)ccc12`: the results for the Potency in [1], in assay [4] and in assay [5] were greater than 11.4 µM, greater than 46 µM and greater than 9.22 µM, respectively. Besides, the results for the activity change, negative = inhibition in assay [2] and in [8] were -17.7% and 0.0388%, respectively. Further, the Potency entry in assay [7] was “inactive”.

Turning to `Nc1ncnc2nc(-c3ccc(C[P+](c4ccccc4)(c4ccccc4)c4ccccc4)cc3)[nH]c12`, the Potency is greater than 11.4 µM in assay [1], greater than 46 µM in [4] and greater than 9.22 µM in assay [5]. For the same compound, the activity change, negative = inhibition in assay [2] is 3.32%. For the same compound, the activity, negative = inhibition in assay [3] was 1.06%. Moreover, the Potency entry in assay [6] and in [7] was “inactive” throughout.

Take `COc1ccc(C[C@H](O)CN2CCOCC2)cc1`: the Potency in [1] is greater than 11.4 µM; in assay [4], greater than 46 µM; in assay [5], greater than 9.22 µM. In addition, the activity change, negative = inhibition in assay [2] is -3.04%. The activity, negative = inhibition in assay [3] is 9.2%. Moreover, the Potency result in assay [6] and in assay [7] was “inactive” each time.

As for `CCN(CC)COC(=S)S`, the Potency in assay [1] was greater than 11.4 µM; in [5], greater than 9.22 µM. The activity change, negative = inhibition is 7.48% in assay [2] and -12.2% in assay [8]. Besides, the Potency entry in assay [6] and in [7] was “inactive” in each case.

On to `NC(=O)N[C@H](CC(=O)O)C(=O)O`, for which the Potency in [1] is greater than 11.4 µM; in [4], greater than 46 µM; in assay [5], greater than 9.22 µM. Also, the activity change, negative = inhibition in assay [2] is -2.2%. The activity, negative = inhibition in assay [3] is -0.625%. Also, the Potency entry in assay [6] and in [7] was “inactive” in each case.

With `Fc1cccc(Cl)c1/C=N\N=C1c2ccccc2-c2ccccc21`, the Potency in assay [1] is greater than 11.4 µM; in assay [4] it was greater than 46 µM; in assay [5] it was greater than 9.22 µM. In addition, in [2], the activity change, negative = inhibition was 13.6%. In addition, the activity, negative = inhibition in assay [3] is 6.95%. Further, the Potency entry in [6] and in [7] was “inactive” throughout.

With `Oc1cc(O)c2c(c1)O[C@H](c1ccc(O)c(O)c1)[C@@H](O)[C@@H]2c1c(O)cc(O)c2c1O[C@@H](c1ccc(O)c(O)c1)[C@H](O)C2`, the Potency was greater than 11.4 µM in [1], greater than 46 µM in assay [4] and greater than 9.22 µM in assay [5]. The activity change, negative = inhibition in [2] is 16.5%. The activity, negative = inhibition in assay [3] is -2.56%. The Potency entry in [6] and in [7] was “inactive” in each case.

In the case of `COc1ccc(CNc2nc(-c3ccccc3OC)nc3ccccc23)c(OC)c1`, the Potency was greater than 11.4 µM in assay [1], greater than 46 µM in assay [4], greater than 46 µM in assay [5] and 20 µM (active) in assay [11]. Also, the activity change, negative = inhibition in [2] was -13.6%. Moreover, the activity, negative = inhibition in assay [3] is 16.1%. The Potency entry in assay [6] and in [7] was “inactive” in each case. Besides, the outcome in assay [9] and in assay [10] was inactive.

Consider `O=C(O)c1ccncc1.O=C(O)c1ccncc1.[Cl][Pt]([Cl])([Cl])[Cl]`, for which the Potency was greater than 11.4 µM in assay [1], greater than 46 µM in [4] and greater than 9.22 µM in assay [5]. For the same compound, the results for the activity change, negative = inhibition in assay [2] and in assay [8] were 2.72% and -19.9%, respectively. Also, the Potency result in [6] and in assay [7] was “inactive” throughout.

Take `CC(=O)Nc1ccc2c(c1)/C(=C/c1ccc([N+](C)(C)C)cc1)c1ccccc1-2`: the Potency in assay [1] is 9.02 µM (active); in [4], greater than 46 µM; in assay [5], greater than 9.22 µM. Besides, the activity change, negative = inhibition in assay [2] was -9.13%. The activity, negative = inhibition in [3] is 4.17%. Moreover, the Potency result in assay [6] and in assay [7] was “inactive” each time.

In the case of `O=[N+]([O-])c1ccc(CS(=O)Cc2ccccc2)cc1` (stereo unspecified), the Potency in assay [1] was greater than 11.4 µM; in assay [4], greater than 46 µM; in assay [5], greater than 9.22 µM; in assay [12], 1.26 µM (active). In addition, the activity change, negative = inhibition in assay [2] was -8.79%; in [8] it was -22%. Further, the Potency result in [6] and in assay [7] was “inactive” each time.

`COCCn1c(=O)c(-c2ccc(OC)cc2)nc2cnc(OC)nc21`: the Potency is greater than 11.4 µM in assay [1], greater than 9.22 µM in assay [4] and greater than 46 µM in assay [5]. Besides, the activity change, negative = inhibition in assay [2] is 2.45%; in [8] it was 8.31%. Moreover, the Potency entry in [6], in assay [7] and in assay [13] was “inactive” each time.
